PLCg1 inh – PLC-gamma1 enzyme inhibitors, primary screen, biochemical, fluorescence, purified enzyme. AID 720700, 2013. 1-phosphatidylinositol 4,5-bisphosphate phosphodiesterase gamma-1 (Homo sapiens), P19174. fluorogenic substrate. 370,000 compounds, 0.84% hits. inhibition, % at 12.2 µM
ADAM10 inh – human ADAM10 inhibitors, primary screen, biochemical, QFRET, HTS; Disintegrin and metalloproteinase domain-containing protein 10 (Homo sapiens), O14672; recombinant ADAM10, EDANS/DABCYL FRET peptide cleavage, 3 h; inhibition, % at 7 µM; 370,000 compounds, 0.62% hits; AID 720582, 2013;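 active means inhibition above a per-campaign cutoff equal to the mean of compounds falling between control-based bounds plus 3 SD, cut at about 20% in these data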;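 further: 0% = DMSO wells while the 100% control is not disclosed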
proKLK7 act – proKLK7 zymogen activators, primary screen, biochemical, fluorescence intensity | 370,000 compounds, 0.9% hits | AID 652039, 2013 | Kallikrein-7 (Homo sapiens), P49862 | purified proKLK7, EDANS-DABCYL substrate fluorescence; 100% is mature enzyme control, 0% vehicle | activation, % at 7 µM;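 active means activation above the mean of all tested compounds plus 3 SD, computed per campaign excluding outliers beyond control limits, cut at about 13% in these data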
PLCb3 inh – human PLC-beta3 inhibitors, primary screen, biochemical, fluorescence | 1-phosphatidylinositol 4,5-bisphosphate phosphodiesterase beta-3 (Homo sapiens), Q01970 | Purified PLC-beta3, fluorogenic substrate | inhibition, % at 12.2 µM | 370,000 compounds, 0.18% hits | AID 720704, 2013; in the data active means inhibition above about 11%;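 further: 0% = median of compound wells on plate and 100% = full blocker control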
Target sequence (Q01970 whole entry, looked up): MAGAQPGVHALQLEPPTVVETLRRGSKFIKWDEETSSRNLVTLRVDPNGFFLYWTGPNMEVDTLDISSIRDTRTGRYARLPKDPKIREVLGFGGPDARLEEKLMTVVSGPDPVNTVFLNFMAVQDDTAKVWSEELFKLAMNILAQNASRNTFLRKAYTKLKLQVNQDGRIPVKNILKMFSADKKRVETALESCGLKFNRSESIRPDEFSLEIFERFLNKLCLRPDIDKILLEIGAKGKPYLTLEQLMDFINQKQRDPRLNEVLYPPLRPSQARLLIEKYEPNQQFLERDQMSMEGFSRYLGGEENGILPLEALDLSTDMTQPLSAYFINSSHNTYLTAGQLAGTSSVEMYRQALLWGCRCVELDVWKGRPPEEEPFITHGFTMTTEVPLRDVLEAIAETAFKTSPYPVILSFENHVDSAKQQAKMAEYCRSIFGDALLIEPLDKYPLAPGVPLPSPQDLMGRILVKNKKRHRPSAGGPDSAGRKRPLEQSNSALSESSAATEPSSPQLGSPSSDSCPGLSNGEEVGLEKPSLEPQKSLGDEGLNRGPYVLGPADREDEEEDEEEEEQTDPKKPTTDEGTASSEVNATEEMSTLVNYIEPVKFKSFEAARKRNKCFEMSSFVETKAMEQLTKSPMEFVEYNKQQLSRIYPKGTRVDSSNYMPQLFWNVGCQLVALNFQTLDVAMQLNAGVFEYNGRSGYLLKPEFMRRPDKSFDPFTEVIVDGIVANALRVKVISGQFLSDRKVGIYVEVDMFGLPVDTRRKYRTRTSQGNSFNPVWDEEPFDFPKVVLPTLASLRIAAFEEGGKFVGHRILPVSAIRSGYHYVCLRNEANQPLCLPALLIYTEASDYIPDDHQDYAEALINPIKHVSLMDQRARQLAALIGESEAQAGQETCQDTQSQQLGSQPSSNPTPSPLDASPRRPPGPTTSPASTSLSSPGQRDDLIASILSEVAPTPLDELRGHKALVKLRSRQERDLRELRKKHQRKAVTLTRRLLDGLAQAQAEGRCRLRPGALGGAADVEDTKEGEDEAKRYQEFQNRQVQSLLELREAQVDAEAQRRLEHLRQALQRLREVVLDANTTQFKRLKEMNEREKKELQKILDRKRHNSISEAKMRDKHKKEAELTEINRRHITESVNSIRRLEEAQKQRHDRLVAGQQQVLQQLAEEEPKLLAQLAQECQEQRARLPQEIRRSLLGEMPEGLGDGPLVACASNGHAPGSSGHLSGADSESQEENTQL
ADAM17 inh – ADAM17 inhibitors, primary screen, biochemical, QFRET; Disintegrin and metalloproteinase domain-containing protein 17 (Homo sapiens), P78536; recombinant ADAM17, EDANS/DABCYL FRET peptide cleavage; inhibition, % at 6.95 µM; 370,000 compounds, 0.83% hits; AID 720648, 2013;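 active means inhibition above the mean of compounds lying between control limits plus 3 SD, set per campaign, cut at about 8.5% in these data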;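 further: 0% = DMSO-only wells as the low control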
ADAM10 confirm – human ADAM10 inhibitors, confirmation, biochemical, QFRET, triplicate | shares compounds with ADAM10 inh | 2,100 compounds, 1% hits | ADAM10 QFRET peptide cleavage, EDANS fluorescence | inhibition, % at 6.95 µM;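 active means inhibition above about 20% chosen separately for each screening run, limit read from the data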;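 further: 0% = DMSO wells and 100% = marimastat wells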
ADAM17 counter – ADAM17 inhibitors, counter-screen for ADAM10 exosite inhibitor project, biochemical, QFRET, high throughput; inhibition, % at 6.95 µM; 2,100 compounds, 0.5% hits; ADAM17 QFRET peptide cleavage, EDANS fluorescence; shares compounds with ADAM10 inh;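 active means mean triplicate inhibition above the solvent-only control wells' mean plus 3 SD, cut at about 12% in these data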;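 further: 0% = DMSO wells and 100% = marimastat wells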
ADAM10 ctr – ADAM10 inhibitors, counter-screen for ADAM17 exosite inhibitor project, biochemical, FRET, human ADAM10; shares compounds with ADAM17 inh; recombinant ADAM10, EDANS/DABCYL FRET peptide cleavage, 3 h; inhibition, % at 6.95 µM; 2,900 compounds, 47% hits;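 active means mean inhibition over the triplicate runs exceeds the activity threshold set in the earlier primary screen, cut at about 20% in these data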;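 further: 0% = DMSO wells and 100% = marimastat wells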
ADAM17 confirm – ADAM17 inhibitors, hit retest, confirmation, biochemical, QFRET peptide cleavage; inhibition, % at 6.95 µM; shares compounds with ADAM17 inh; AID 743257, 2014; recombinant ADAM17, EDANS/DABCYL QFRET peptide cleavage; 2,900 compounds, 65% hits;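 active means mean inhibition across replicates above the hit cutoff set in the primary screen, cut at about 8.5% in these data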;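 further: 0% = DMSO wells and 100% = marimastat wells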
PLCgamma1 ctr – PLC-gamma1 enzyme inhibitors, counter-screen for PLC-beta3 inhibitor project, biochemical, fluorescence | purified PLC-gamma1, fluorogenic substrate | AID 743258, 2014 | shares compounds with PLCg1 inh | inhibition, % at 12.3 µM | 3,300 compounds, 3.1% hits
PLCbeta3 conf – PLC-beta3 inhibitor confirmation, biochemical, fluorescence, purified enzyme | AID 743261, 2014 | 3,300 compounds, 1% hits | shares compounds with PLCg1 inh | inhibition, % at 12.3 µM | fluorogenic substrate fluorescence; in the data active means inhibition above about 11%
* marks the source's active call; other numbers are inactive results; x = no result given. Rows were chosen to be rich in hits. Some 2.9% of all compounds tested hit in one or more screens of this group. Unless noted, no stated cut-off is given here; in the data, active means inhibition above about 9.5%; inactive means the rest.

SMILES	PLCg1 inh	ADAM10 inh	proKLK7 act	PLCb3 inh	ADAM17 inh	ADAM10 ctr	ADAM17 confirm	others
Cc1[nH]c2ccc(C(=O)NCCCN3CCN(C)CC3)cc2c1C	-8	-9	-1	-29	-2	x	x
NC(CCc1ccccc1)c1csc(NC(=O)Nc2ccccc2Oc2ccccc2)n1 (stereo not drawn)	16*	29*	0	6	14*	23*	13*	ADAM10 confirm=7;ADAM17 counter=3;PLCgamma1 ctr=-1;PLCbeta3 conf=-3
Cc1cccc([C@H](NC(=O)OC(C)(C)C)C(=O)OC(C)(C)C)c1	-2	-8	1	-3	-3	x	x
Cc1cccc(C)c1OCC(O)Cn1nnc2ccccc21 (stereo not drawn)	6	0	0	0	-6	x	x
O=C(COc1ccc(Cl)cc1)N1CCN(c2ccc([N+](=O)[O-])c(N3CCCCC3)c2)CC1	4	20*	0	4	8.9*	25*	13*	ADAM10 confirm=5;ADAM17 counter=2
COc1ccc(-n2c(SCC(=O)NCC3CCCO3)nnc2-c2ccncc2)cc1 (stereo not drawn)	1	2	0	2	2	x	x
CN(C)c1ccc(NC(=O)c2cn(-c3ccccc3)nc2-c2cccs2)cc1	-7	28*	0	-8	13*	20	9.7*	ADAM10 confirm=14;ADAM17 counter=6
CCCCNS(=O)(=O)c1ccc2nc(SCC(=O)Nc3ccccc3Cl)[nH]c2c1	5	20	0	-1	9.9*	26*	12*
O=C(c1ncn(Cc2ccccc2)c1C(=O)N1CCc2ccccc2C1)N1CCc2ccccc2C1	-3	-8	0	-3	-2	x	x
CCn1c(COc2ccc(C)cc2)nnc1SCC(=O)Nc1ccc(Oc2ccccc2)cc1	-1	-1	1	1	-1	x	x
COc1ccc(S(=O)(=O)Nc2cc3c4c(oc3c3ccccc23)CC(C)(C)CC4=O)cc1	3	26*	1	1	9.1*	21*	11*	ADAM10 confirm=11;ADAM17 counter=2
COCOCCn1cc(CN2CCS(=O)(=O)N(Cc3ccc(-c4ccc(Cl)c(Cl)c4)cc3)C(C(C)C)C2=O)nn1 (stereo not drawn)	-4	27*	0	-1	9.1*	28*	20*	ADAM10 confirm=8;ADAM17 counter=3
C=CCC[C@H](Cc1ccc(F)cc1)C(=O)OC[C@@H](Cc1c[nH]c2ccccc12)NC(=O)[C@H](CC=C)CC(=O)N(CCO)Cc1ccccc1	12*	43*	0	5	25*	61*	35*	ADAM10 confirm=11;ADAM17 counter=3;PLCgamma1 ctr=-6;PLCbeta3 conf=-2
Cc1ccc2[nH]c(=O)c(CN(CCCO)S(=O)(=O)c3c(C)ccc4nsnc34)cc2c1	-1	-12	-1	2	1	x	x
C[C@@H]1CN([C@H](C)CO)C(=O)c2ccccc2-c2ccccc2CO[C@@H]1CN(C)C(=O)Nc1ccccc1	1	-15	1	4	-1	x	x
Cc1ccc(NC(=O)COC(=O)c2ccc(S(=O)(=O)N3CCCC3)cc2)cc1	2	-4	0	-7	-5	x	x
Cc1ccc(C)c(N2CCN(S(=O)(=O)c3ccc4c(c3)NC(=O)CS4)CC2)c1	-3	20*	0	-9	12*	34*	18*	ADAM10 confirm=8;ADAM17 counter=2
O=C(NNC(=S)Nc1ccc(Cl)cc1Cl)c1ccc(N2CCOCC2)c([N+](=O)[O-])c1	4	7	0	0	4	x	x
O=C(Nc1ccc2nc([C@@H]3O[C@H](CO)[C@@H](O)[C@H](O)[C@H]3O)[nH]c2c1)NC(c1ccccc1)c1ccccc1	-3	-15	1	-4	3	x	x
CCN(c1cccc(C(F)(F)F)c1)S(=O)(=O)c1ccc2c(c1)CCN2C(C)=O	14*	11	0	5	8.7*	20*	11*	PLCgamma1 ctr=-9;PLCbeta3 conf=-5
C=CC[C@@H](CC(=O)N(CCO)Cc1ccccc1)C(=O)N[C@H](COC(=O)[C@@H](CC=C)CC(=O)OC(C)(C)C)Cc1c[nH]c2ccccc12	9.6*	25*	0	9	14*	33*	16*	ADAM10 confirm=2;ADAM17 counter=1;PLCgamma1 ctr=1;PLCbeta3 conf=-9
Cc1cccc2cc(CN(Cc3ccco3)C(=O)Nc3cccc(C#N)c3)c(Cl)nc12	11*	29*	0	7	9.9*	42*	23*	ADAM10 confirm=11;ADAM17 counter=3;PLCgamma1 ctr=-5;PLCbeta3 conf=-1
CC(C)C[C@H](NC1(C(=O)NCCc2c[nH]c3ccccc23)CCC1)C(=O)NCCCc1ccccc1	13*	6	x	7	8.8*	11	6	PLCgamma1 ctr=-7;PLCbeta3 conf=-4
COc1ccccc1CNC(=O)COC(=O)c1ccc(C)c(S(=O)(=O)N2CCCCC2)c1	-1	1	0	-8	3	x	x
CCc1cccc(OCC(O)Cn2c(N3CCCCC3)nc3c2c(=O)[nH]c(=O)n3C)c1 (stereo not drawn)	4	1	0	4	1	x	x
SMILES	PLCg1 inh	ADAM10 inh	proKLK7 act	PLCb3 inh	ADAM17 inh	ADAM10 ctr	ADAM17 confirm	others
CC(C)(C)c1ccc(/C=N/OCC(=O)NCc2ccc(F)cc2)cc1	13*	28*	0	2	13*	22*	11*	ADAM10 confirm=3;ADAM17 counter=0;PLCgamma1 ctr=-10;PLCbeta3 conf=-6
Cc1cccc(C)c1OCC(O)Cn1c2ccccc2c2ccccc21 (stereo not drawn)	-2	20*	0	-1	12*	21*	13*	ADAM10 confirm=17;ADAM17 counter=5
COc1ccc(OC)c(NC(=O)COC(=O)Cc2ccc(-c3ccccc3)cc2)c1	14*	28*	0	1	15*	14	13*	ADAM10 confirm=7;ADAM17 counter=2;PLCgamma1 ctr=-8;PLCbeta3 conf=-6
O=C(CNc1cc(S(=O)(=O)N2CCCC2)ccc1OCC(F)(F)F)Nc1cccc(C(F)(F)F)c1	1	26*	-1	2	11*	41*	17*	ADAM10 confirm=3;ADAM17 counter=0
O=C(NCCNC(=O)c1cc(OCC(F)(F)F)ccc1OCC(F)(F)F)Nc1ccc(Cl)cc1	4	7	0	5	2	x	x
COc1ccc2c(c1)c(CC(=O)Nc1ccc(C(C)=O)cc1)c(C)n2C(=O)c1ccc(Cl)cc1	-4	24*	-17	-8	12*	30*	18*	ADAM10 confirm=15;ADAM17 counter=5

Assay outcomes (PubChem BioAssay)
